# Data taken from ChEMBL document CHEMBL2218924, “A broad activity screen in support of a chemogenomic map for kinase signalling research and drug discovery” (Biochem J, 2013).
# Key:
# [1] = molecular target: Tyrosine-protein kinase SYK (Homo sapiens) (UniProt P43405); conditions: at 10 µM
# [2] = molecular target: T1, Mitogen-activated protein kinase kinase kinase 7 (Homo sapiens) (UniProt O43318); conditions: at 1 µM
# T1 sequence (whole entry): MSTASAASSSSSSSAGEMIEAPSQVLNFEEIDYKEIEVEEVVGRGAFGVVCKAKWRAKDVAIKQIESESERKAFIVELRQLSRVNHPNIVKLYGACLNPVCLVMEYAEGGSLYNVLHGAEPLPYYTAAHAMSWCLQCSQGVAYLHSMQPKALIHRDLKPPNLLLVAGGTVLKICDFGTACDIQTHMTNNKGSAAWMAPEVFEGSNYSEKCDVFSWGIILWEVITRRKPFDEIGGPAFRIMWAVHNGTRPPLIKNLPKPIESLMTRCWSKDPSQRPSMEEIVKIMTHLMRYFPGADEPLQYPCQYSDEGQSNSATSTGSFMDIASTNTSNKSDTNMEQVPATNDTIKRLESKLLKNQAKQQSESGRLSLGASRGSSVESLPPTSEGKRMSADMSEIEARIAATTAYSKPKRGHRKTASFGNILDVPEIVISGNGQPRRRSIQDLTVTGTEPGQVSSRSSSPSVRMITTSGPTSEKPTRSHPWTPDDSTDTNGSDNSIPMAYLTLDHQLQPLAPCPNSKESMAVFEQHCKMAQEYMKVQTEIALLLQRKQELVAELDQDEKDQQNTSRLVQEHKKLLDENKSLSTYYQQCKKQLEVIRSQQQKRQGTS
# [3] = molecular target: T1, Mitogen-activated protein kinase kinase kinase 7 (Homo sapiens); conditions: at 10 µM
# [4] = molecular target: T2, Serine/threonine-protein kinase TAO1 (Homo sapiens) (UniProt Q7L7X3); conditions: at 1 µM
# T2 sequence (whole entry): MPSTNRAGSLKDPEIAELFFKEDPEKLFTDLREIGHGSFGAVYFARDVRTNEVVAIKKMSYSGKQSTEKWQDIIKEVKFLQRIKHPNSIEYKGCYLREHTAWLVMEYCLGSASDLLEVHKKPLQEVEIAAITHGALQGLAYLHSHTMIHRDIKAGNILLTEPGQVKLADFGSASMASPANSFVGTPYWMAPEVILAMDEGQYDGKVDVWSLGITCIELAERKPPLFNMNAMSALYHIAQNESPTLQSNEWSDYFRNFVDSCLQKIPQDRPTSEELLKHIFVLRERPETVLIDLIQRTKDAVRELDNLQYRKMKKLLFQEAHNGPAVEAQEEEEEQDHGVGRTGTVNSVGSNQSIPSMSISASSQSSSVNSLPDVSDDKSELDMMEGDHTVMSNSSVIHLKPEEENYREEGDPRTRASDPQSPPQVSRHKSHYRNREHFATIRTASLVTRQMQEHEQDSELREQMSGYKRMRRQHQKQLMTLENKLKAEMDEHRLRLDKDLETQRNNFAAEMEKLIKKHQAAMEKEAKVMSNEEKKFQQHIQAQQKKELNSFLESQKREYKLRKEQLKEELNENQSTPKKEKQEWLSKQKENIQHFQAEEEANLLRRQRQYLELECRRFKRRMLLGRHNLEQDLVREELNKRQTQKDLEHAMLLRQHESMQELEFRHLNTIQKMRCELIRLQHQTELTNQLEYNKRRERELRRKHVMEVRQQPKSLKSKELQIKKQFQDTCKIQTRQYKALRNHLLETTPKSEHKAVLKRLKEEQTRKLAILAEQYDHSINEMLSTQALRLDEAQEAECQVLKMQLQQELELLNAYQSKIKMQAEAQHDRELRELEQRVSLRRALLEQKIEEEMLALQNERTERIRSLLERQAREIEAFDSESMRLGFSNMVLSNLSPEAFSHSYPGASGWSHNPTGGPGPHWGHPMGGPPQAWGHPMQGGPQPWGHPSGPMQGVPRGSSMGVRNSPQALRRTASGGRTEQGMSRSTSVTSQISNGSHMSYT
# [5] = molecular target: T2, Serine/threonine-protein kinase TAO1 (Homo sapiens); conditions: at 10 µM
# [6] = molecular target: T3, Serine/threonine-protein kinase TAO2 (Homo sapiens) (UniProt Q9UL54); conditions: at 1 µM
# T3 sequence (whole entry): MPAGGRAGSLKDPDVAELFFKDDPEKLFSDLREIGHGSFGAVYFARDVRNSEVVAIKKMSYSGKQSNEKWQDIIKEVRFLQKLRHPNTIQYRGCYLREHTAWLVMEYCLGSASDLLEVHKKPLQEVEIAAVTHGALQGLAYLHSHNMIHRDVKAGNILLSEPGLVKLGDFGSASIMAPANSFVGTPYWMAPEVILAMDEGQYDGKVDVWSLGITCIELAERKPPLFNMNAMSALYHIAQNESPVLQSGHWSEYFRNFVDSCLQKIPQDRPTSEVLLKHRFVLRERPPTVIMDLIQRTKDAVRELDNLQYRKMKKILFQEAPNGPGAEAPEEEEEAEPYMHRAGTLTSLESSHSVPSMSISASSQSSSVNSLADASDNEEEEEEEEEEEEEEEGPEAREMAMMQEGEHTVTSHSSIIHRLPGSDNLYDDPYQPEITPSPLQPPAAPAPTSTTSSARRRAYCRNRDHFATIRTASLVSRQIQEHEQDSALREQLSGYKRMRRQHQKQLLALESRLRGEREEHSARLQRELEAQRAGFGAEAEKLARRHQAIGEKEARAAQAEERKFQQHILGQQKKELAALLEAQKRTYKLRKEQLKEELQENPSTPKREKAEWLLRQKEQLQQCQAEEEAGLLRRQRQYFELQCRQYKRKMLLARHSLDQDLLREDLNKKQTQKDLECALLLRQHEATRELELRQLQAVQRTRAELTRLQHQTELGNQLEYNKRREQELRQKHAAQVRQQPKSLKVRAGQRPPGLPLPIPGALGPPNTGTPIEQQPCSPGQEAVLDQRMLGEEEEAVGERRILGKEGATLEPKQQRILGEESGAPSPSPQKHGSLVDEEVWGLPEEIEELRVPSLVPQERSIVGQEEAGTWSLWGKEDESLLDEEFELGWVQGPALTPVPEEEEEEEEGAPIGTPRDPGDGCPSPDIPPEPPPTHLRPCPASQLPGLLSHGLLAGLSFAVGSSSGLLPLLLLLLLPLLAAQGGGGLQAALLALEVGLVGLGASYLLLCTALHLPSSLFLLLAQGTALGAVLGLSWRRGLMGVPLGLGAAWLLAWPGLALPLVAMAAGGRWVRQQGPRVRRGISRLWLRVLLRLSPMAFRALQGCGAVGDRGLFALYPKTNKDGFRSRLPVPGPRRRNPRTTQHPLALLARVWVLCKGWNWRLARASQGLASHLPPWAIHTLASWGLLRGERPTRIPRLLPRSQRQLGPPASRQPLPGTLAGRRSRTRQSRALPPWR
# [7] = molecular target: T3, Serine/threonine-protein kinase TAO2 (Homo sapiens); conditions: at 10 µM
# [8] = molecular target: T4, Serine/threonine-protein kinase TAO3 (Homo sapiens) (UniProt Q9H2K8); conditions: at 1 µM
# T4 sequence (whole entry): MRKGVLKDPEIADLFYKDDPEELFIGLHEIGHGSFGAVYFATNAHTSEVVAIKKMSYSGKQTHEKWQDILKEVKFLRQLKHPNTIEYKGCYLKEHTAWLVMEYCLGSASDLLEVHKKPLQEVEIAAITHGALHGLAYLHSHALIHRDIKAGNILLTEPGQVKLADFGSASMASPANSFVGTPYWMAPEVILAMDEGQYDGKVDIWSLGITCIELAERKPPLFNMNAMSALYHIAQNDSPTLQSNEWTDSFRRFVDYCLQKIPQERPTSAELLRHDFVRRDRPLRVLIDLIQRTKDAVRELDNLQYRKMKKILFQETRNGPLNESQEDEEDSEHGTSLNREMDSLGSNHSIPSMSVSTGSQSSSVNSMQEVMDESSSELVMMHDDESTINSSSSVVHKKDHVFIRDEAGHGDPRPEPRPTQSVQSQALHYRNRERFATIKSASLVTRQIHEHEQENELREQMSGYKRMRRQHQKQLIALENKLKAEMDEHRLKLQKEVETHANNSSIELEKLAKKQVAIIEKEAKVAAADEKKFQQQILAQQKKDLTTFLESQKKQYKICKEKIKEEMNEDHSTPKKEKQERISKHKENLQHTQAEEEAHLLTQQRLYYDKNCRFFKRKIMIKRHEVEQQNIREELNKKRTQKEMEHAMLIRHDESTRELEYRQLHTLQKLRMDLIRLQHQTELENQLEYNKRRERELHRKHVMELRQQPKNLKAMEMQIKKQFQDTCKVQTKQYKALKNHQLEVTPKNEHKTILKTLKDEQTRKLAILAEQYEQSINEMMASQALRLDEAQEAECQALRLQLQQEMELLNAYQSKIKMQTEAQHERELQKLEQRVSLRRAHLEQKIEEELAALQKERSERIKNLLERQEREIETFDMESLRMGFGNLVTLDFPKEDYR
# [9] = molecular target: T4, Serine/threonine-protein kinase TAO3 (Homo sapiens); conditions: at 10 µM
# [10] = molecular target: T5, Serine/threonine-protein kinase TBK1 (Homo sapiens) (UniProt Q9UHD2); conditions: at 1 µM
# T5 sequence (whole entry): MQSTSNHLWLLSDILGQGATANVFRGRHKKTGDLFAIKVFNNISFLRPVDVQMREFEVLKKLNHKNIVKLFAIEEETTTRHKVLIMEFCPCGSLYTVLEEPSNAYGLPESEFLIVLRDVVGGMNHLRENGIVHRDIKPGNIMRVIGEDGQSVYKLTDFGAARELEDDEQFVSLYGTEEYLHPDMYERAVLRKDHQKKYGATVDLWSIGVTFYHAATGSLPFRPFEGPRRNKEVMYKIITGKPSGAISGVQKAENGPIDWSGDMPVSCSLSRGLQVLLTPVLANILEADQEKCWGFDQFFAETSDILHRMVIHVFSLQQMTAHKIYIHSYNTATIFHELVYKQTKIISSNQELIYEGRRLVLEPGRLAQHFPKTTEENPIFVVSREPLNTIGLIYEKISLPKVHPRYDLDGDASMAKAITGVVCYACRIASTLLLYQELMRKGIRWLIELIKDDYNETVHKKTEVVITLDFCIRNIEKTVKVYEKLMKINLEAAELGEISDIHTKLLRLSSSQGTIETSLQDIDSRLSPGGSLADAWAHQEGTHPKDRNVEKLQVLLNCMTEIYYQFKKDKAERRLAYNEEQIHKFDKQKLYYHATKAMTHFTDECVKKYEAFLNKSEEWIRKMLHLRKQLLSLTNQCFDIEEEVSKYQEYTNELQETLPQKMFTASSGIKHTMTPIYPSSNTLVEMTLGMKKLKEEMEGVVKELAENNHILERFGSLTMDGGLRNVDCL
# [11] = molecular target: T5, Serine/threonine-protein kinase TBK1 (Homo sapiens); conditions: at 10 µM
# [12] = molecular target: T6, TGF-beta receptor type-1 (Homo sapiens) (UniProt P36897); conditions: at 1 µM
# T6 sequence (whole entry): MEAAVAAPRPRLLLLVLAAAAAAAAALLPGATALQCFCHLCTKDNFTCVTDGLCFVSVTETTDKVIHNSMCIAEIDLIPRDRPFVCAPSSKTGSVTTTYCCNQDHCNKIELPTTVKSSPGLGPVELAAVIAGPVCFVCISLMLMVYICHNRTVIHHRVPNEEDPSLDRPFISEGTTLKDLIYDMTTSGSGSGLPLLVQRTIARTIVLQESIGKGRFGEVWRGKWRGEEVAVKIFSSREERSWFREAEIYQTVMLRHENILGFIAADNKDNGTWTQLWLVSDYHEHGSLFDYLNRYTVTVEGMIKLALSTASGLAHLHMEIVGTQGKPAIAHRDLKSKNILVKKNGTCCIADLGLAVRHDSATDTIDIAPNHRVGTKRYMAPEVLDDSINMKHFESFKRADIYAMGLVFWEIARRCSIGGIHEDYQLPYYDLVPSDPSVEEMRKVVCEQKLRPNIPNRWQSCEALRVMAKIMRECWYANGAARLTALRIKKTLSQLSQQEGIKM
# [13] = molecular target: T6, TGF-beta receptor type-1 (Homo sapiens); conditions: at 10 µM
# [14] = molecular target: Insulin-like growth factor 1 receptor (Homo sapiens) (UniProt P08069); conditions: at 1 µM
# Insulin-like growth factor 1 receptor (Homo sapiens), sequence (P08069 31-736 limits assumed): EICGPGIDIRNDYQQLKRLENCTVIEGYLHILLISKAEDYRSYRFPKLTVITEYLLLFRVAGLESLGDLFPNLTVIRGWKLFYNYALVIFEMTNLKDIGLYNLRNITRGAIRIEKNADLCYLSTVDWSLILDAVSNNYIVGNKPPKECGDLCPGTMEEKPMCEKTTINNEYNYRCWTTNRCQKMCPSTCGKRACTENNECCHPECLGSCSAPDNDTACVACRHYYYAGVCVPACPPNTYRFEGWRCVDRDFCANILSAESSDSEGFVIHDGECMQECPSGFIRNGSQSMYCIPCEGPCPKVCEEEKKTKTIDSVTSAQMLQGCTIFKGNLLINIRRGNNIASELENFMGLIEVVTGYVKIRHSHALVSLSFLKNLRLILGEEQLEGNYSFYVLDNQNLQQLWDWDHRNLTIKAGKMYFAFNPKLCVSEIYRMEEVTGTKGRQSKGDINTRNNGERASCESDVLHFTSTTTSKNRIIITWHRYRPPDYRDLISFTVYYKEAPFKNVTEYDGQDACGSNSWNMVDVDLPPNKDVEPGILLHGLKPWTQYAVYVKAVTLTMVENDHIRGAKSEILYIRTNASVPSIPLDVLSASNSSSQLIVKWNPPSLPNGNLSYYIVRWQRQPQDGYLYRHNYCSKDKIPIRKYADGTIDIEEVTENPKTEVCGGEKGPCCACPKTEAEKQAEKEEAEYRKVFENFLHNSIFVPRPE
# Insulin-like growth factor 1 receptor (Homo sapiens), sequence (P08069 741-1367 limits assumed): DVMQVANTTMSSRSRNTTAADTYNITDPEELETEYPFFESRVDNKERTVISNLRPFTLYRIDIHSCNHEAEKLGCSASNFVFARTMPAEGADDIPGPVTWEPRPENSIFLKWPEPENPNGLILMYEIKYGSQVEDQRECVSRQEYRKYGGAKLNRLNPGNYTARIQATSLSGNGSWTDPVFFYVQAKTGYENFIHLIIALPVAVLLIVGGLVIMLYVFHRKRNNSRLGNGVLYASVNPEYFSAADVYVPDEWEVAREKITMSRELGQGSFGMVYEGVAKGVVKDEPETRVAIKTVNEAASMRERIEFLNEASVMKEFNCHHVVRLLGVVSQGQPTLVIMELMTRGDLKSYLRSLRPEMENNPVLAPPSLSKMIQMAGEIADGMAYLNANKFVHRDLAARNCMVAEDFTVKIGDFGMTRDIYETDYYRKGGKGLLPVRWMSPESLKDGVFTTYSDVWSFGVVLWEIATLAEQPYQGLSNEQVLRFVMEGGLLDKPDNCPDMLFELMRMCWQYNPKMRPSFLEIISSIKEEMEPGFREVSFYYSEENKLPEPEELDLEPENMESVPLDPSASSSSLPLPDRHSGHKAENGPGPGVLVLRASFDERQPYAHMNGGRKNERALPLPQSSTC
# [15] = molecular target: Insulin-like growth factor 1 receptor (Homo sapiens) (UniProt P08069); conditions: at 10 µM
# [16] = molecular target: T7, Inhibitor of nuclear factor kappa-B kinase subunit alpha (Homo sapiens) (UniProt O15111); conditions: at 1 µM
# T7 sequence (whole entry): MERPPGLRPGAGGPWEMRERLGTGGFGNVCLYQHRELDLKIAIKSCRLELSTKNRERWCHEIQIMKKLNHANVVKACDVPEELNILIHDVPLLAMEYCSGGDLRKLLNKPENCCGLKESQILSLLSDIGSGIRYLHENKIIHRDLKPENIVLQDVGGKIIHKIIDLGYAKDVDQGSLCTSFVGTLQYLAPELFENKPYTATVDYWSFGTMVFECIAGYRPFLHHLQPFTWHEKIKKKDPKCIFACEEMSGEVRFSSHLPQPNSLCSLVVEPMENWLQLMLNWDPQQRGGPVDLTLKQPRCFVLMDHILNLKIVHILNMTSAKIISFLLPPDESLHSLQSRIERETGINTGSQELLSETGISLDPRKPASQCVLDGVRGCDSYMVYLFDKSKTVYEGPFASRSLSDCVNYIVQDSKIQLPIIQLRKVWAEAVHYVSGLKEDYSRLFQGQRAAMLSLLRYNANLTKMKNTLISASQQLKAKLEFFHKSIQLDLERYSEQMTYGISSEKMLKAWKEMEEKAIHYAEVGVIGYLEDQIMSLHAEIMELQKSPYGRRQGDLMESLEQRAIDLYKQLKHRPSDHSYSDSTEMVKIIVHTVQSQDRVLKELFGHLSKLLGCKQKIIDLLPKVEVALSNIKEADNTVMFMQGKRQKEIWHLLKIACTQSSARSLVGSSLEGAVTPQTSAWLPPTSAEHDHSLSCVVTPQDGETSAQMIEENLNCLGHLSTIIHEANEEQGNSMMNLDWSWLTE
# [17] = molecular target: T7, Inhibitor of nuclear factor kappa-B kinase subunit alpha (Homo sapiens); conditions: at 10 µM
structure (smiles),measurement,setting,value
CCCCc1c(-c2ccc(O)cc2)[nH]c2nccnc12,residual activity,[1],66%
same,residual activity,[2],90%
same,residual activity,[3],89%
same,residual activity,[4],36%
same,residual activity,[5],7%
same,residual activity,[6],35%
same,residual activity,[7],30%
same,residual activity,[8],62%
same,residual activity,[9],68%
same,residual activity,[10],70%
same,residual activity,[11],35%
same,residual activity,[12],91%
same,residual activity,[13],46%
same,residual activity,[14],65%
same,residual activity,[15],66%
same,residual activity,[16],90%
same,residual activity,[17],81%
